# Data reported in PubChem BioAssay AID1441 (NMMLSC, 2008).
# In all, about 220,000 compounds went through this assay and about 830 (0.38%) were called active. The rule behind the calls is not given here. The entries come from a sample that favours actives as a whole.
# Target: Regulator of G-protein signaling 16 (Homo sapiens) + Guanine nucleotide-binding protein G(o) subunit alpha (Homo sapiens) (UniProt O15492+P09471)
# Test: modulators of RGS16 binding to Galphao, primary screen, biochemical, human proteins, multiplexed bead flow cytometry (AID 1441);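 note: Galphao activated by GDP with aluminum fluoride before binding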
# Conditions: bead-based flow cytometry RGS16-Galphao binding, fluorescence; at 10 µM; actives lie on both sides
# Regulator of G-protein signaling 16 (Homo sapiens) + Guanine nucleotide-binding protein G(o) subunit alpha (Homo sapiens), sequence (O15492 whole entry, looked up): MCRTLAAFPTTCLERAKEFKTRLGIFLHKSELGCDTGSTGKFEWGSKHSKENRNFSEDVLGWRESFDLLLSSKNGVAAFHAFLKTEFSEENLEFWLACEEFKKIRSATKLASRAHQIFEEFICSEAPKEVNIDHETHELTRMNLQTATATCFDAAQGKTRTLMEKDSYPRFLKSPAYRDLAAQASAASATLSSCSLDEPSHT
# Regulator of G-protein signaling 16 (Homo sapiens) + Guanine nucleotide-binding protein G(o) subunit alpha (Homo sapiens), sequence (P09471 whole entry, looked up): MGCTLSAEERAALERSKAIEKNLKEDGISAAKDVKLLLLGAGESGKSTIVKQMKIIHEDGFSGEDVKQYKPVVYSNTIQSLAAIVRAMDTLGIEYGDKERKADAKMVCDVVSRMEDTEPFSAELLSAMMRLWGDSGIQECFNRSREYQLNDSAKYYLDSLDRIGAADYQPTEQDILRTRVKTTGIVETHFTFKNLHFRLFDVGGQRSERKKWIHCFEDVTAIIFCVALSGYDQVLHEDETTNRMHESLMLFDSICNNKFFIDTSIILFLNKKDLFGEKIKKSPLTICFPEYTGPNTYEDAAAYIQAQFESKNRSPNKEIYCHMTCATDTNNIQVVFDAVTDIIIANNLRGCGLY
row,Compound,binding response (% of control)
1,COc1ccc(CN2C(=O)NC(=O)/C(=C\c3ccc(OC)c(OC)c3OC)C2=O)cc1,97.6% (inactive)
2,CCOC(=O)c1c(-c2ccccc2)oc2ccc(OC(=O)N(C)C)cc12,116% (inactive)
3,CC(C)N(CC#CCC1(O)c2ccccc2-c2ccccc21)C(C)C,180% [activator] (active)
4,CCOC(=O)C1(Cc2ccc(Cl)cc2)CCN(C(C)CCn2cccn2)CC1 (stereo not given),102% (inactive)
5,O=[N+]([O-])c1ccc(C2C3C(c4ccccc4)=NC4(CCCCC4)N32)cc1 (stereo not given),100% (inactive)
